# Laboratory results: ChEMBL document CHEMBL1961873, “Compounds: GSK PKIS; Assays: Nanosyn kinase panel” (2012)
# Assays:
# [1] = target: Sphingosine kinase 1 (Homo sapiens) (UniProt Q9NYA1); conditions: at 1 µM;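 note: mean SPHK1 inhibition value reported from the GSK PKIS kinase panel screen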
# [2] = target: T1, Sphingosine kinase 2 (Homo sapiens) (UniProt Q9NRA0); conditions: at 0.1 µM
# T1 sequence (whole entry): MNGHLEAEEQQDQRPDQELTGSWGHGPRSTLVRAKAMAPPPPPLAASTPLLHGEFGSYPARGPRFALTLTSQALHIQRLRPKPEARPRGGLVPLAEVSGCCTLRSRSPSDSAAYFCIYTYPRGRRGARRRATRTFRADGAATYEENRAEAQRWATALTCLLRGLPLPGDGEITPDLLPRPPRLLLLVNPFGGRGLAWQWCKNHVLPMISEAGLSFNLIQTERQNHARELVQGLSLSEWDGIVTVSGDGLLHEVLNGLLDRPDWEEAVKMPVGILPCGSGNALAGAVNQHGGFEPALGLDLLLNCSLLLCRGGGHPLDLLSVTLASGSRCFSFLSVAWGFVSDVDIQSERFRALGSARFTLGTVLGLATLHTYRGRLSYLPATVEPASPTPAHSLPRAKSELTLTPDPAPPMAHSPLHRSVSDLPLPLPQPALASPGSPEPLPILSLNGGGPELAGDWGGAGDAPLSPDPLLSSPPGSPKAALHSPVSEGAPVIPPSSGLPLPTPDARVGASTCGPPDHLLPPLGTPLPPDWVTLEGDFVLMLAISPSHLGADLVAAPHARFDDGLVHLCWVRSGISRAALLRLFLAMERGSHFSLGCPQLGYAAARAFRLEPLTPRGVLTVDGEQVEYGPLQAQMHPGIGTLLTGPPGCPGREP
# [3] = target: T1, Sphingosine kinase 2 (Homo sapiens); conditions: at 1 µM
# [4] = target: Casein kinase II subunit alpha (Homo sapiens) (UniProt P68400); conditions: at 0.1 µM
# [5] = target: Casein kinase II subunit alpha (Homo sapiens) (UniProt P68400); conditions: at 1 µM
# [6] = target: T2, Inhibitor of nuclear factor kappa-B kinase subunit alpha (Homo sapiens) (UniProt O15111); conditions: at 0.1 µM
# T2 sequence (whole entry): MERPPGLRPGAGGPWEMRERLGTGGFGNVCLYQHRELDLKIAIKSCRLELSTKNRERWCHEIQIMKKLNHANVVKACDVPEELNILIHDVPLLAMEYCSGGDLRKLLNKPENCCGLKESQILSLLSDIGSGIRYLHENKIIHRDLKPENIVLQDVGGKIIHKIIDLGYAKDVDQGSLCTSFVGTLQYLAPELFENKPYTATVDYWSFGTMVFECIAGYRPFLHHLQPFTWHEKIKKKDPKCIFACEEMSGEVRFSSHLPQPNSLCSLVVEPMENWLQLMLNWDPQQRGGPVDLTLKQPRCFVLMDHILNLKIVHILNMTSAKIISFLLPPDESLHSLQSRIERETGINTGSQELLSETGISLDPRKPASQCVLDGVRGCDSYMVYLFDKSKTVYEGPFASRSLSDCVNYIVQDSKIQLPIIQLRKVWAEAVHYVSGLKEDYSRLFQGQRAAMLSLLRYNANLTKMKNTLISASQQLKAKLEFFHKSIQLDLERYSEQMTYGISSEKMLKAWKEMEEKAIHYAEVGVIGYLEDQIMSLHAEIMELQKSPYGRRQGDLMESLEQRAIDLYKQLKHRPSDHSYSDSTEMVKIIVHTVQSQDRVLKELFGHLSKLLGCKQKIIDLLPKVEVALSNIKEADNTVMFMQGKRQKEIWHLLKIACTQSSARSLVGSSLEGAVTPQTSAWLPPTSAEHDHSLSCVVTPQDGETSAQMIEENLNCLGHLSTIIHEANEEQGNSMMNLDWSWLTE
# [7] = target: T2, Inhibitor of nuclear factor kappa-B kinase subunit alpha (Homo sapiens); conditions: at 1 µM
# [8] = target: T3, Inhibitor of nuclear factor kappa-B kinase subunit beta (Homo sapiens) (UniProt O14920); conditions: at 0.1 µM
# T3 sequence (whole entry): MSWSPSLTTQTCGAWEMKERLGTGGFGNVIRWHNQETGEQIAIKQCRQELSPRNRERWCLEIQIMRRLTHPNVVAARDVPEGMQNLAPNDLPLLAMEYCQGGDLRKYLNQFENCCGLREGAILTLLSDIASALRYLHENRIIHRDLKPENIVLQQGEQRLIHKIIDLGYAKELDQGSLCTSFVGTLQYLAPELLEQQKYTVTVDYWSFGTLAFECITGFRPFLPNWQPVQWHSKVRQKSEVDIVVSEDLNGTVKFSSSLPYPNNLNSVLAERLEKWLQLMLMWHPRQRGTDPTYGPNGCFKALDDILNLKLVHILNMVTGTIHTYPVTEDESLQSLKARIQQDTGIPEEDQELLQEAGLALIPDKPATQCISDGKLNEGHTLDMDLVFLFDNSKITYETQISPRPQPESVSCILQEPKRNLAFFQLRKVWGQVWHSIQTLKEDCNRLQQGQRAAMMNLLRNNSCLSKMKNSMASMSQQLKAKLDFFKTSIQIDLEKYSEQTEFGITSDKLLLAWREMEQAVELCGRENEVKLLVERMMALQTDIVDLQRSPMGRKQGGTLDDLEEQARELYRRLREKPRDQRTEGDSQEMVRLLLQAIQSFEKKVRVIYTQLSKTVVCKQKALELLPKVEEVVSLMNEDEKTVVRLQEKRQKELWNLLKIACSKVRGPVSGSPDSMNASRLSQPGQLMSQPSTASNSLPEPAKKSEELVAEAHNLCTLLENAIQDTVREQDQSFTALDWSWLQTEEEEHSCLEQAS
# [9] = target: T3, Inhibitor of nuclear factor kappa-B kinase subunit beta (Homo sapiens); conditions: at 1 µM
# [10] = target: T4, Inhibitor of nuclear factor kappa-B kinase subunit epsilon (Homo sapiens) (UniProt Q14164); conditions: at 0.1 µM
# T4 sequence (whole entry): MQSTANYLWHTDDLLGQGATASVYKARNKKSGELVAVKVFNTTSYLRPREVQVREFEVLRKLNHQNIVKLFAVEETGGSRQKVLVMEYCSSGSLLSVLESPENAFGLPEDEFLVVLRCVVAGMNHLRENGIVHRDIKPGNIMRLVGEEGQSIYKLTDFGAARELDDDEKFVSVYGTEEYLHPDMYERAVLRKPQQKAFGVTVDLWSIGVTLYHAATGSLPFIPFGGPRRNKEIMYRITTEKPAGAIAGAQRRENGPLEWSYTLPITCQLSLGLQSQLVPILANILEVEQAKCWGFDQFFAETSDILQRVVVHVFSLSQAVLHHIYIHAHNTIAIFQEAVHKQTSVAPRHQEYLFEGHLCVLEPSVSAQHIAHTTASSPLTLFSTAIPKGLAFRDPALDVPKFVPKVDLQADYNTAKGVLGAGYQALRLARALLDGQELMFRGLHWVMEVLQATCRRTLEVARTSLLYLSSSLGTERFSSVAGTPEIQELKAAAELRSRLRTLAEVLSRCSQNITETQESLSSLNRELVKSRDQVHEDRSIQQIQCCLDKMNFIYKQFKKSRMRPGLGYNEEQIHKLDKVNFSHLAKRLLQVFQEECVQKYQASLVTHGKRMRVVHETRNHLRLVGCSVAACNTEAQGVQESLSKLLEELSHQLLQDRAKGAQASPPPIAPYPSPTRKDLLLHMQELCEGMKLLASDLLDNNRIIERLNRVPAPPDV
# [11] = target: T4, Inhibitor of nuclear factor kappa-B kinase subunit epsilon (Homo sapiens); conditions: at 1 µM
# [12] = target: T5, Serine/threonine-protein kinase Nek1 (Homo sapiens) (UniProt Q96PY6); conditions: at 0.1 µM
# T5 sequence (whole entry): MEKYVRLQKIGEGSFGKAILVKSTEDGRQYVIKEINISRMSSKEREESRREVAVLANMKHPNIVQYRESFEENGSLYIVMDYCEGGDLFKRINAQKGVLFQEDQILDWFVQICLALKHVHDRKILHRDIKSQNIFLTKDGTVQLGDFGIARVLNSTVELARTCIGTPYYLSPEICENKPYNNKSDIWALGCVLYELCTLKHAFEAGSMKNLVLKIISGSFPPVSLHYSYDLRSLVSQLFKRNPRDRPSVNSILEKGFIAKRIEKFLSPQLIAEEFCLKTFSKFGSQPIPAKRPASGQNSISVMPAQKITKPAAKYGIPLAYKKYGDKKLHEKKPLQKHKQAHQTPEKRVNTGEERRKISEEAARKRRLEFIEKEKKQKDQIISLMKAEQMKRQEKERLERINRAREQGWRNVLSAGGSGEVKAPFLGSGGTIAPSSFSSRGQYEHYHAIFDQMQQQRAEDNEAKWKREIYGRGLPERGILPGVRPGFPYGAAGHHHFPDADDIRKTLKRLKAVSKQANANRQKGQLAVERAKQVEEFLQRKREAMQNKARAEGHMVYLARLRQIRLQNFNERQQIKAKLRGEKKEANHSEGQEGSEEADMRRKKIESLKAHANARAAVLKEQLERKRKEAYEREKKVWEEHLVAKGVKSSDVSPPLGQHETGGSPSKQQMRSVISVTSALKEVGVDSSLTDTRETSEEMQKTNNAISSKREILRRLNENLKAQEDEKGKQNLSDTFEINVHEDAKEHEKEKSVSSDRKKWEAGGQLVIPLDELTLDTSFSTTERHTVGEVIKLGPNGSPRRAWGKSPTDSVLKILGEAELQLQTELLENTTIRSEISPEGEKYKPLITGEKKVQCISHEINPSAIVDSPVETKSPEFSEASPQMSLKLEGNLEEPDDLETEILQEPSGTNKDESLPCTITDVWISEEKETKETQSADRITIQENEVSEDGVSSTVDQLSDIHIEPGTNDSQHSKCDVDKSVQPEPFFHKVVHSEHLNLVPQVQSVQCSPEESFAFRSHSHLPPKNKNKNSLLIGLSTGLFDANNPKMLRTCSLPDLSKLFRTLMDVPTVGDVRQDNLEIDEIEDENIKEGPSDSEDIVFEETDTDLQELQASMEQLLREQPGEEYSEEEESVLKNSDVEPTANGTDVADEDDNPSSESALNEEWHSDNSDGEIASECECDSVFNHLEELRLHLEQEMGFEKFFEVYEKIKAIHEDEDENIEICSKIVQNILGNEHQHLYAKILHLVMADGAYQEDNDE
# [13] = target: T5, Serine/threonine-protein kinase Nek1 (Homo sapiens); conditions: at 1 µM
# [14] = target: T6, Serine/threonine-protein kinase Nek2 (Homo sapiens) (UniProt P51955); conditions: at 0.1 µM
# T6 sequence (whole entry): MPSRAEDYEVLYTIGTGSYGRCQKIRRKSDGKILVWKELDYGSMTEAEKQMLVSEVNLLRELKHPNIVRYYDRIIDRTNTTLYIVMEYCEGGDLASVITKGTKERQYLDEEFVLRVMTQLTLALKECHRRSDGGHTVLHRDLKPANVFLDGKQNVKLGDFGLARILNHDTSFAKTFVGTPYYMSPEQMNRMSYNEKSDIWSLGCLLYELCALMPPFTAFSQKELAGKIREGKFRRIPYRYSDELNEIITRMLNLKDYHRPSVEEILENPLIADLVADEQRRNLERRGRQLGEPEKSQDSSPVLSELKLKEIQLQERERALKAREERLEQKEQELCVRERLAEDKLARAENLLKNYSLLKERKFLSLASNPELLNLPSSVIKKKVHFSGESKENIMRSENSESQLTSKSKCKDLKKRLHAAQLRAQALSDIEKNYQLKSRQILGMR
# [15] = target: T6, Serine/threonine-protein kinase Nek2 (Homo sapiens); conditions: at 1 µM
# [16] = target: Serine/threonine-protein kinase Nek6 (Homo sapiens) (UniProt Q9HC98); conditions: at 0.1 µM
# [17] = target: Serine/threonine-protein kinase Nek6 (Homo sapiens) (UniProt Q9HC98); conditions: at 1 µM
# [18] = target: Serine/threonine-protein kinase Nek7 (Homo sapiens) (UniProt Q8TDX7); conditions: at 0.1 µM
# [19] = target: Serine/threonine-protein kinase Nek7 (Homo sapiens) (UniProt Q8TDX7); conditions: at 1 µM
# [20] = target: T7, Serine/threonine-protein kinase Nek9 (Homo sapiens) (UniProt Q8TD19); conditions: at 0.1 µM;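 note: reported value is the mean percent inhibition of NEK9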
# T7 sequence (whole entry): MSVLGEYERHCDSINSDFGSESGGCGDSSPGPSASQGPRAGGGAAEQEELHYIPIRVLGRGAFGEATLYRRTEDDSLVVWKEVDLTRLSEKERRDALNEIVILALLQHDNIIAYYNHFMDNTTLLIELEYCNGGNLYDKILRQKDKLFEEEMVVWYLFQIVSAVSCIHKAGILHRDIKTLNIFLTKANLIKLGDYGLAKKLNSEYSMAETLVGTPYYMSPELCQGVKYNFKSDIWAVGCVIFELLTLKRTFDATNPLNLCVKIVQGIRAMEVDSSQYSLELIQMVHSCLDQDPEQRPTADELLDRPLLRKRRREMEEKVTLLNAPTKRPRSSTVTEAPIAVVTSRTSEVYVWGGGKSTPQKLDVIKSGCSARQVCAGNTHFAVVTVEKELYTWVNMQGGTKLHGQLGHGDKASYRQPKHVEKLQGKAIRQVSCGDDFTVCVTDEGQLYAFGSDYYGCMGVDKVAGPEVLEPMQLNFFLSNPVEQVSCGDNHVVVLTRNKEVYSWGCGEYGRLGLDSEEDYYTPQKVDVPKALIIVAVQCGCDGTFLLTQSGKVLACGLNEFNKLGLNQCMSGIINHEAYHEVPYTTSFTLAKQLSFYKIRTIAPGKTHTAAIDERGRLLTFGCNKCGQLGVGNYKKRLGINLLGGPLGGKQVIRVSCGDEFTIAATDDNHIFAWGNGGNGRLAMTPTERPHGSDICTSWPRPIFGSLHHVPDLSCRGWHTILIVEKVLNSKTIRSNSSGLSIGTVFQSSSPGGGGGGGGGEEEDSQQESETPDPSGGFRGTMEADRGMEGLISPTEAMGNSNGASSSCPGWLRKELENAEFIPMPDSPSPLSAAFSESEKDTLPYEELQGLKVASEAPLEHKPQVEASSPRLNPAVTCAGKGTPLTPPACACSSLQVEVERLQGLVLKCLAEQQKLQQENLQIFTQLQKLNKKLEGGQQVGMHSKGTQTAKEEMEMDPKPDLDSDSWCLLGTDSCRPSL
# Casein kinase II subunit alpha (Homo sapiens), sequence (P68400 whole entry, looked up): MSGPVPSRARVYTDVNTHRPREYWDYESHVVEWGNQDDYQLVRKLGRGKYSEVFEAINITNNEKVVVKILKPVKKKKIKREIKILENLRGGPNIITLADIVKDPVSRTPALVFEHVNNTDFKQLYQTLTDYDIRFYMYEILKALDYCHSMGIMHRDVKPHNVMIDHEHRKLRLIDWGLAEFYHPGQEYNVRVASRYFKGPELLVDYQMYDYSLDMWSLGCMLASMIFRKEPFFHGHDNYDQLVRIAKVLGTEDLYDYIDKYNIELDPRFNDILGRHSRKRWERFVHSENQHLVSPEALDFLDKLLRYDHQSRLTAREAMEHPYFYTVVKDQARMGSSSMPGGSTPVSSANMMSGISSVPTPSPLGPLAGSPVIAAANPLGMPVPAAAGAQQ
# Serine/threonine-protein kinase Nek7 (Homo sapiens), sequence (Q8TDX7 whole entry, looked up): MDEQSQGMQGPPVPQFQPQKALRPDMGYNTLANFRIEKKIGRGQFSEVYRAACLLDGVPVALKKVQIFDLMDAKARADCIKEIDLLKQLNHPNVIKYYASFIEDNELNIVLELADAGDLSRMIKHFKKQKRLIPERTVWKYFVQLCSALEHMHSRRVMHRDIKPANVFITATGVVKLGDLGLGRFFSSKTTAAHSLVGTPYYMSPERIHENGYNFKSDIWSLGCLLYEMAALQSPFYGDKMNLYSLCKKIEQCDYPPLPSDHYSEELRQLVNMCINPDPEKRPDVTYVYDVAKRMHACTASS
# Serine/threonine-protein kinase Nek6 (Homo sapiens), sequence (Q9HC98 whole entry): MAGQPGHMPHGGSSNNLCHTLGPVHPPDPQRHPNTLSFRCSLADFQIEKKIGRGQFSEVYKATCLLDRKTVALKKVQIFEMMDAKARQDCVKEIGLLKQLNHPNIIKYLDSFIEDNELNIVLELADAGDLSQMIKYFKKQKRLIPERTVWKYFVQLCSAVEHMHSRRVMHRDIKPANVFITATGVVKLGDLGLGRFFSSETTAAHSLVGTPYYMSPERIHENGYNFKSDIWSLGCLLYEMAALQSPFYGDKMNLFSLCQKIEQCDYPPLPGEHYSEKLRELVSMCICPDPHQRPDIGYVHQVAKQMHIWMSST
# Sphingosine kinase 1 (Homo sapiens), sequence (Q9NYA1 whole entry): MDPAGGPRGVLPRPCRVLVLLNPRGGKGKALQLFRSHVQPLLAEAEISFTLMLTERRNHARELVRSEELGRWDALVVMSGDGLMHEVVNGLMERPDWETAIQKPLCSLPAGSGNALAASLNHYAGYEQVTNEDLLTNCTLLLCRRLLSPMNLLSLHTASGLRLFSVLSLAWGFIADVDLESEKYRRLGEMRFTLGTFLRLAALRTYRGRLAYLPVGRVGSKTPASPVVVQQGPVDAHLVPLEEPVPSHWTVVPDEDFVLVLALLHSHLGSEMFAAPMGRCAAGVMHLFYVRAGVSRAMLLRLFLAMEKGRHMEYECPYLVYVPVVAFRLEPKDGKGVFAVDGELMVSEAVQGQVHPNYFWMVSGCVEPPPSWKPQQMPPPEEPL
SMILES,inhibition [1] [%],inhibition [2] [%],inhibition [3] [%],inhibition [4] [%],inhibition [5] [%],inhibition [6] [%],inhibition [7] [%],inhibition [8] [%],inhibition [9] [%],inhibition [10] [%],inhibition [11] [%],inhibition [12] [%],inhibition [13] [%],inhibition [14] [%],inhibition [15] [%],inhibition [16] [%],inhibition [17] [%],inhibition [18] [%],inhibition [19] [%],inhibition [20] [%]
CCc1cccc(NC(=O)Nc2ccc(Oc3ccc4nc(NC(=O)OC)[nH]c4c3)cc2)c1,-3.46,-1.39,-2.51,1.32,4.86,4.74,-0.97,3.09,2.83,2.77,3.32,0.6,1.24,1.78,1.1,0.58,3.24,-1.37,-2.89,3.74
COc1cc(C)c(NC(=O)CN(C)C)cc1Nc1nc(Nc2cccc(F)c2C(N)=O)c2cc[nH]c2n1,-1.23,-0.13,-0.4,7.08,35.5,0.92,-6.41,0.16,-5.7,1.27,5.68,1.77,-0.24,3.86,3.95,-0.84,-0.26,4.83,9.65,7.92
